In PubChem BioAssay (NCATS) one finds Potency data, which are given here for 25 compounds.

Each structure is given as a SMILES string. Several values for one entry are separate records, joined by “and”; a condition that tells them apart may be missing. Identical values can stand only once. Records with an inconclusive call do not appear. Where a call stands in place of a potency, no number is given. The source holds several records for some structures; these can differ, active in one and inactive in another. Activity calls are given as the source filed them. Unless noted, calls come from the whole dose curve; as a rule, active = well fitted curve in the direction sought with a large enough effect; inconclusive = small, poorly fitted or top-dose-only effect, or another doubt; inactive = no such curve, though single readings can be large; an effect the other way counts as inactive or inconclusive.
Potency is the fitted concentration of half-maximal effect.

Chain of Cytochrome P450 2C9 (Homo sapiens) (P11712 whole entry, looked up): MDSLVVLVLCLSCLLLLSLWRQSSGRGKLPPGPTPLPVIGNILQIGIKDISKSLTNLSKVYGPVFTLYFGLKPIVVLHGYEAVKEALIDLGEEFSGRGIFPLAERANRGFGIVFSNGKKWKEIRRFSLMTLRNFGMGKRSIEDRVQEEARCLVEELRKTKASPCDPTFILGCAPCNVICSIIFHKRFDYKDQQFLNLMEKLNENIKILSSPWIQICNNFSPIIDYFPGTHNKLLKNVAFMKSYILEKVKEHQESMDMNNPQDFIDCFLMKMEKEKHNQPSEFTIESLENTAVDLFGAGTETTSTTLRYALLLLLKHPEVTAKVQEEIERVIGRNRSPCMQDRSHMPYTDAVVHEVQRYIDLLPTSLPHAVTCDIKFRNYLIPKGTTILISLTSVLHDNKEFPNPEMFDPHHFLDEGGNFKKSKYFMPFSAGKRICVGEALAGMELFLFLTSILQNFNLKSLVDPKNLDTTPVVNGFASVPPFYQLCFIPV
Chain of Cytochrome P450 2D6 (Homo sapiens) (P10635 whole entry, looked up): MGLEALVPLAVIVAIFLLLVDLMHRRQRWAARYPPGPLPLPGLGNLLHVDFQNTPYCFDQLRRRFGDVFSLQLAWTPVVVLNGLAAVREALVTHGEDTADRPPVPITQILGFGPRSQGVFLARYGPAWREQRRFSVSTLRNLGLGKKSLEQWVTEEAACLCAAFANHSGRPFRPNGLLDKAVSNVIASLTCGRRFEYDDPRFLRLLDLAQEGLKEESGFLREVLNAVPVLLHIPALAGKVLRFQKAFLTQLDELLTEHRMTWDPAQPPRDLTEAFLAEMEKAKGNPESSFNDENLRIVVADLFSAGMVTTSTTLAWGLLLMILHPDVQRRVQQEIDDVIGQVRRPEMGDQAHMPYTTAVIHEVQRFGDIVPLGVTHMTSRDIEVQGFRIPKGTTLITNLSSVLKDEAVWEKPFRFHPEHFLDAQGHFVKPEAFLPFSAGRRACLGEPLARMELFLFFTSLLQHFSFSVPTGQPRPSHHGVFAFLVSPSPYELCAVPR

One test concerns the target Cytochrome P450 2D6 (Homo sapiens) (UniProt P10635). The experiment in a line: Cytochrome P450 family 2 subfamily D member 6 (CYP2D6) small molecule antagonists: luciferase biochemical (cell-free) qHTS assay (AID 1645840; active = well fitted curve in the direction sought with a large enough effect in the repeat runs; an effect the other way counts as inactive or inconclusive; note: nearly all actives have a fitted effect of over 55% in size). Conditions: P450-Glo CYP2D6 enzyme, luciferin luminescence, 1 h; series mostly up to 57.4 µM. The method, boiled down: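 P450-Glo CYP2D6 system: proluciferin substrate converted by enzyme to luciferin, read by luminescence proportional to activity. Enzyme-substrate mix with compound 10 min at room temperature, then NADPH regeneration 1 h before detection reagent.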
On the technique in general: Quantitative high-throughput screening tests each substance at several concentrations.
Consider `CCOc1ccc(-c2cc(NC(=O)c3c(F)cccc3F)c(C(=O)O)s2)cc1`, for which the Potency was 7.56 µM (active).
Regarding `Cc1ccccc1NC(=O)Nc1ccc(CN2C(=O)N([C@@H](CC(C)C)C(=O)N[C@@H](CC(=O)O)c3ccccc3)C(=O)C2(C)C)cc1`, the Potency entry is “inactive”.
Same read-out and setting: the result for `CCCc1[nH]nc2c1C(c1cc(Cl)cc(Cl)c1O)C(C#N)=C(N)O2` (stereo not given) reads 2.13 µM (active); that for `Oc1ccc2c(-c3c(-c4ccccn4)nn4c3CCC4)ccnc2c1`, “inactive”.

Another test deals with Cytochrome P450 2C9 (Homo sapiens) (UniProt P11712). The experiment in a line: Cytochrome P450 family 2 subfamily C member 9 (CYP2C9) small molecule antagonists: luciferase biochemical (cell-free) qHTS assay (AID 1645842; active = well fitted curve in the direction sought with a large enough effect in the repeat runs; an effect the other way counts as inactive or inconclusive; note: nearly all actives have a fitted effect of over 55% in size). Conditions: P450-Glo CYP2C9 enzyme assay, luciferin luminescence; series mostly up to 57.4 µM. The method, boiled down:
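P450-Glo CYP2C9 system: proluciferin substrate with enzyme in mix containing 0.4% BSA, 10 min at room temperature, then NADPH regeneration solution added and incubated 1 h at 37C. Detection reagent stopped reaction; luminescence read after 20 min as RLU.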
As for `O=C(O)c1cccc(CN2C(=O)/C(=C(\c3ccccc3)c3ccc(Cl)cc3)c3ccccc32)c1`, the Potency was 15.1 µM (active).
For `COc1cc(Nc2ccc([N+](=O)[O-])cc2C(=O)O)cc2ccccc12`, the Potency was 6.74 µM (active).
`CCCc1[nH]nc2c1C(c1cc(Cl)cc(Cl)c1O)C(C#N)=C(N)O2` (stereo not given): the Potency is 12 µM (active).
Still for that read-out and setting: the same measure for `COc1ccc(S(=O)(=O)Nc2nc(-c3cccc([N+](=O)[O-])c3)cs2)cc1OC`: 4.25 µM (active); for `Oc1ccc2c(-c3c(-c4ccccn4)nn4c3CCC4)ccnc2c1`: “inactive”.

Tested on in a further test: not listed separately
The experiment in a line: Primary qHTS for inhibitors of nuclear receptor binding SET domain protein 2 (NSD2) in an isogenic RCH-ACV NSD2 p.E1099K mutant (9B) (AID 1645876). Note: nearly all actives have a fitted effect of over 70% in size. The settings on record: RCH-ACV (leukaemia line) NSD2 E1099K (9B) viability, CellTiter-Glo, 72 h; series mostly up to 44.9 µM.
In the case of `O=C(O)CC1(O)C(=O)Nc2ccccc21` (stereo not given), the Potency entry was “inactive”.
Still for that read-out and setting: the same measure for `CCc1nnc(NS(=O)(=O)c2ccc(NC(=S)NC(=O)/C=C/c3ccc(F)cc3)cc2)s1`: “inactive”; for `COC(=O)C1=CO[C@@H](O[C@@H]2O[C@H](CO)[C@@H](O)[C@H](O)[C@H]2O)[C@@H]2C(CO)=CC[C@H]12`: “inactive”.
As for `Cc1noc2c1-c1ccccc1C(c1ccc(Cl)cc1)=N[C@H]2CC(N)=O`, the Potency result is “inactive and 590 nM (active)”.
The same measure, in the same setting: the same measure for `N=C(N)c1ccc2nc(-c3cc(CC(=O)NC(CC(=O)O)C(=O)O)cc(-c4cc(S(N)(=O)=O)ccc4O)c3O)[nH]c2c1` (stereo not given): “inactive”; for `C/C(=C\CC/C(C)=C/CC[C@]1(C)CCc2cc(O)cc(C)c2O1)CC/C=C(\C)C(=O)O`: “inactive”.
Still for that read-out and setting: the result for `COc1cc(/C=C/c2ccccc2)c(C(=O)O)c(O)c1CC=C(C)C` reads “inactive”; that for `OCC1=C[C@@H](O)[C@@H]2C=CO[C@@H](O[C@@H]3O[C@H](CO)[C@@H](O)[C@H](O)[C@H]3O)[C@H]12`, “inactive”.
Turning to `CC1CC2(O)OC(=O)C3=C2C(CCC3)[C@@]12C[C@@H](c1ccoc1)OC2=O` (stereo not given in full), the Potency result is “inactive”.
Same read-out and setting: the same measure for `Cc1ccccc1NC(=O)Nc1ccc(CN2C(=O)N([C@@H](CC(C)C)C(=O)N[C@@H](CC(=O)O)c3ccccc3)C(=O)C2(C)C)cc1`: “inactive”; for `COc1cc(Nc2ccc([N+](=O)[O-])cc2C(=O)O)cc2ccccc12`: “inactive”; for `COc1ccc(CCC(=O)c2c(O)cc(O[C@@H]3O[C@H](CO)[C@@H](O)[C@H](O)[C@H]3O[C@@H]3O[C@@H](C)[C@H](O)[C@@H](O)[C@H]3O)cc2O)cc1O`: “inactive”.
Regarding `COc1c(C)c(OCC(O)C(C)(C)O)cc2c1CNC2=O` (stereo not given), the Potency result is “inactive”.
The same measure, in the same setting: the same measure for `C=C1CC/C=C(/CO)C(=O)C[C@@H]2[C@@H]1C[C@@]2(C)COC(C)=O`: “inactive”.
The same measure, in the same setting: the result for `COc1ccc(S(=O)(=O)Nc2nc(-c3cccc([N+](=O)[O-])c3)cs2)cc1OC` reads “inactive”; that for `O=C(/C=C/c1ccccc1)OC[C@H]1O[C@@H](OC(=O)c2cc(O)c(O)c(O)c2)[C@H](O)[C@@H](O)[C@@H]1O`, “inactive”.
Same read-out and setting: the result for `Cc1c(O)cc2c(c1O)COC1(O)CCCOC21` (stereo not given) reads “inactive”; that for `COC(=O)C1C(O)CCC2CN3CCc4c([nH]c5ccccc45)C3CC21` (stereo not given), “inactive”; that for `C=C[C@H]1[C@H](O[C@@H]2O[C@H](CO)[C@@H](O)[C@H](O)[C@H]2O)OC=C(C(=O)OC)[C@H]1CCO`, “inactive”.
For `O=C(O)CCc1ccc(NCc2cccc3c2CCCN3CCOc2ccccc2)cc1F`, the Potency entry is “inactive”.
The same measure, in the same setting: the same measure for `C=C1CCC2C(C)(C)CC(O)CC2(C)C1CCC(C)CCOC(=O)CCC(=O)O` (stereo not given): “inactive”.
